Inconclusive results are not listed. Activity calls are given as the source filed them. The call rests on the fitted dose curve; in most records, active means well fitted curve in the direction sought with a large enough effect; inconclusive means small, poorly fitted or top-dose-only effect, or another doubt; inactive means no such curve, though single readings can be large; an effect the other way counts as inactive or inconclusive.
Assays:
[1] = qHTS of pediatric cancer cell lines to identify multiple opportunities for drug repurposing: Primary screen for OHS-50 cells (AID 1347103); further: nearly all actives have a fitted effect of over 40% in size;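 on activity change, negative = cytotoxic: plate controls were DMSO neutral control for no effect and bortezomib positive control for full effect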
How it was run: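 Cells (500-1,000/well) rested 5 h, then received compounds for 48 h; metabolically active cells were measured by CellTiter-Glo luminescence. Final concentrations spanned up to 46 µM (MIPE, 11-point) or 0.59 nM-46 µM (NPC, 8-point) in primary screens, 11-point in follow-ups.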

[2] = qHTS of pediatric cancer cell lines to identify multiple opportunities for drug repurposing: Primary screen for MG 63 (6-TG R) cells (AID 1347105); further: nearly all actives have a fitted effect of over 50% in size; on activity change, negative = cytotoxic: on the % scale 0 is the no-effect control and ±100 the full control effect
How it was run: (§1)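 Plated cells (500-1,000 per well, growth media) were allowed to settle for 5 hours, treated with compound dilutions for 48 hours, then lysed with CellTiter-Glo for 15 min at room temperature before luminescence reading.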

[3] = qHTS of pediatric cancer cell lines to identify multiple opportunities for drug repurposing: Primary screen for control Hh wild type fibroblast cells (AID 1347106); further: nearly all actives have a fitted effect of over 55% in size;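 on activity change, negative = cytotoxic: series mostly up to about 46 µM; on the % scale 0 is the no-effect control and ±100 the full control effect; a drop in luminescence marks cytotoxicity and a rise apparent proliferation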
How it was run: (§2)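 Cells (500-1,000/well) in growth media were settled 5 h at 37 degrees C, then given compounds for 48 h. Viability was read as CellTiter-Glo luminescence. Primary runs used MIPE at 11 points (0.78 nM-46 µM) and NPC at 8 points (0.59 nM-46 µM); follow-ups used 11 points.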

[4] = qHTS of pediatric cancer cell lines to identify multiple opportunities for drug repurposing: Primary screen for Rh41 cells (AID 1347108); further: nearly all actives have a fitted effect of over 70% in size;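 on activity change, negative = cytotoxic: series mostly up to about 46 µM; luminescence drop marks cytotoxic hits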
How it was run: as §1

[5] = qHTS of pediatric cancer cell lines to identify multiple opportunities for drug repurposing: Confirmatory screen for NB1643 cells (AID 1347109); further: nearly all actives have a fitted effect of over 45% in size;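 on activity change, negative = cytotoxic: plate controls were DMSO for no effect and bortezomib for full effect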
How it was run: as §2

[6] = qHTS of pediatric cancer cell lines to identify multiple opportunities for drug repurposing: Confirmatory screen for A673 cells (AID 1347110);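 further: cells exposed to compound for 48 h before the viability read; nearly all actives have a fitted effect of over 65% in size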
How it was run: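 Concentration-response curves came straight from titrations: 11 points (0.78 nM to 46 µM) for MIPE and several concentrations (0.59 nM to 46 µM) for NPC in primary, 11 points in follow-up. Readout: ATP luminescence at 48 h.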

[7] = qHTS of pediatric cancer cell lines to identify multiple opportunities for drug repurposing: Confirmatory screen for SK-N-MC cells (AID 1347111);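 further: cells exposed to compound for 48 h before the readout; nearly all actives have a fitted effect of over 70% in size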
How it was run: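 Metabolically active cells were quantified by ATP-dependent luminescence (CellTiter-Glo, 15 min at room temperature) following 48 h treatment. Cells had been plated at 500-1,000 per well and settled for 5 h beforehand.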

[8] = qHTS of pediatric cancer cell lines to identify multiple opportunities for drug repurposing: Confirmatory screen for BT-12 cells (AID 1347112); further: nearly all actives have a fitted effect of over 55% in size; on activity change, negative = cytotoxic: on the % scale 0 is the no-effect control and ±100 the full control effect
How it was run: as §2

[9] = qHTS of pediatric cancer cell lines to identify multiple opportunities for drug repurposing: Primary screen for Rh30 cells (AID 1347107); further: nearly all actives have a fitted effect of over 75% in size; on activity change, negative = cytotoxic: series mostly up to about 46 µM; on the % scale 0 is the no-effect control and ±100 the full control effect
How it was run: as §2

[10] = qHTS of pediatric cancer cell lines to identify multiple opportunities for drug repurposing: Primary screen for RD cells (AID 1347104); further: nearly all actives have a fitted effect of over 55% in size
How it was run: as §1
Potency means the concentration at half of the fitted maximal effect.

C=CC(=O)Nc1cccc(Nc2nc(NC3CCC(N(C)C)CC3)nc3c2ncn3C(C)C)c1 (stereo unspecified)
active: Potency [1] 38.5 nM | Potency [2] 469 nM | Potency [3] 2350 nM | Potency [4] 20.9 nM | Potency [5] 414 nM | Potency [6] 737 nM | Potency [7] 2610 nM | Potency [8] 1170 nM

CC(C)(C)[C@H](NC(=O)c1ccc(N)c(Cl)c1)C(=O)N1CCC[C@@H]1C(=O)N[C@H](C#N)CC(=O)O
inactive: activity change, negative = cytotoxic [1] -19.6% [at 6.18 µM] | activity change, negative = cytotoxic [2] -25.9% [at 4.84 µM] | activity change, negative = cytotoxic [3] -7.94% [at 4.84 µM] | activity change, negative = cytotoxic [9] 14.6% [at 4.84 µM]

COC[C@H](NC(=O)c1cnc(C)s1)C(=O)N[C@@H](COC)C(=O)N[C@@H](Cc1ccccc1)C(=O)[C@@]1(C)CO1
active: Potency [1] 193 nM | Potency [2] 235 nM | Potency [3] 935 nM | Potency [9] 1660 nM | Potency [4] 296 nM | Potency [6] 165 nM | Potency [7] 36.9 nM | Potency [8] 414 nM

CN[C@H](CC(C)C)C(=O)N[C@H]1C(=O)N[C@@H](CC(N)=O)C(=O)N[C@@H]2C(=O)N[C@H]3C(=O)N[C@H](C(=O)N[C@H](C(=O)O)c4cc(O)cc(O)c4-c4cc3ccc4O)[C@H](O)c3ccc(c(Cl)c3)Oc3cc2cc(c3O[C@@H]2O[C@H](CO)[C@@H](O)[C@H](O)[C@@H]2O[C@H]2C[C@](C)(N)[C@H](O)[C@H](C)O2)Oc2ccc(cc2Cl)[C@H]1O
inactive: Potency [1] | Potency [2] | Potency [3]

C[C@@]12C[C@@]3(O)O[C@@H](O1)[C@]1(COC(=O)c4ccccc4)[C@@H]3C[C@@]12O[C@@H]1O[C@H](CO)[C@@H](O)[C@H](O)[C@@H]1O
inactive: Potency [1] | Potency [2] | Potency [3] | Potency [9]

CC(C)(O)CC[C@@H](O)[C@](C)(O)[C@H]1CC[C@@]2(O)C3=CC(=O)[C@@H]4C[C@@H](O)[C@@H](O)C[C@]4(C)[C@@H]3CC[C@]12C
inactive: Potency [1] | Potency [2] | Potency [3] | Potency [9] | Potency [4]

COc1ccnc2[nH]cc(C(=O)C(=O)N3CCN(C(=O)c4ccccc4)C[C@@H]3C)c12
inactive: Potency [1] | Potency [2] | Potency [3] | Potency [9] | Potency [4]

CC(O)(C#Cc1ccc2c(c1)N(c1nc(N)ncc1Cl)CC2)c1nccs1 (stereo unspecified)
active: Potency [1] 24300 nM | Potency [2] 9350 nM
inactive: Potency [3] | Potency [9] | Potency [4]

CCOc1cc2ncc(C#N)c(Nc3ccc(OCc4ccccn4)c(Cl)c3)c2cc1NC(=O)C=CCN(C)C
active: Potency [1] 863 nM | Potency [10] 418 nM | Potency [6] 10400 nM | Potency [7] 10400 nM

COc1ccc2c(c1OC)C(=O)OC2[C@H]1c2c(cc3c(c2OC)OCO3)CCN1C (stereo partly specified)
active: Potency [1] 137 nM | Potency [10] 372 nM | Potency [4] 469 nM
inactive: Potency [5] | Potency [8]

CC(C=CC(=O)NO)=C[C@@H](C)C(=O)c1ccc(N(C)C)cc1
active: Potency [1] 863 nM | Potency [2] 2350 nM | Potency [3] 10500 nM | Potency [9] 7430 nM | Potency [4] 1480 nM | Potency [5] 585 nM | Potency [6] 827 nM | Potency [7] 185 nM | Potency [8] 2930 nM

CC(=O)O[C@@]12CO[C@H]1C[C@H](O)[C@@]1(C)C(=O)[C@H](O)C3=C(C)[C@@H](OC(=O)C(O)[C@@H](NC(=O)OC(C)(C)C)c4ccccc4)C[C@@](O)([C@@H](OC(=O)c4ccccc4)[C@@H]21)C3(C)C (stereo partly specified)
inactive: Potency [2] | Potency [3]
active: Potency [1] 1 nM | Potency [6] 5.2 nM | Potency [7] 6.6 nM

Cc1onc(-c2ccccc2)c1C(=O)N[C@@H]1C(=O)N2[C@@H](C(=O)O)C(C)(C)S[C@@H]12
inactive: Potency [1] | Potency [2] | Potency [3] | Potency [9]

N#CNC(=NCCCCCCOc1ccc(Cl)cc1)Nc1ccncc1
active: Potency [1] 21700 nM | Potency [2] 14800 nM | Potency [9] 5.9 nM | Potency [4] 5.9 nM | Potency [5] 14.7 nM | Potency [6] 11.7 nM | Potency [7] 14.7 nM
inactive: Potency [3]

Cc1ccc(-n2[nH]c(C)c(N=Nc3cccc(-c4cccc(C(=O)O)c4)c3O)c2=O)cc1C
active: Potency [1] 17400 nM | Potency [2] 21100 nM | Potency [4] 18700 nM
inactive: Potency [3]

O=C(Nc1nnc(-c2ccco2)o1)c1cc(-c2ccccc2)nc2ccccc12
active: Potency [1] 30600 nM | Potency [2] 14800 nM
inactive: Potency [3]

C[C@@H]1CC[C@@]2(OC1)OC1CC3C4CC=C5CC(O)CCC5(C)C4CCC3(C)C1[C@@H]2C (stereo partly specified)
inactive: Potency [1] | Potency [2] | Potency [3] | Potency [9] | Potency [4]

COc1ccc(CCC(=O)c2c(O)cc(O[C@@H]3O[C@H](CO)[C@@H](O)[C@H](O)[C@@H]3O[C@@H]3O[C@@H](C)[C@H](O)[C@@H](O)[C@@H]3O)cc2O)cc1O
active: Potency [3] 3720 nM
inactive: Potency [1] | Potency [2]

CC(=O)SCC(Cc1ccccc1)C(=O)NCC(=O)OCc1ccccc1 (stereo unspecified)
inactive: Potency [5] | Potency [6] | Potency [8]
active: Potency [1] 19300 nM | Potency [10] 2090 nM | Potency [4] 5900 nM

O=C(C[C@@H]1CC=CCCC(=O)O[C@H](c2ccccc2)CNC1=O)NCc1ccc(Cl)cc1
inactive: Potency [1] | Potency [2] | Potency [9] | Potency [4]

C[C@H]1COc2c(N3CCN(C)CC3)c(F)cc3c(=O)c(C(=O)O)cn1c23
inactive: Potency [1] | Potency [2] | Potency [3] | Potency [9] | Potency [4]

NC1=N[C@H]2[C@H](CS[C@H]2CCCCC(=O)O)N1
inactive: Potency [1] | Potency [2] | Potency [9] | Potency [4]

From PubChem BioAssay (NCATS)
